# Source: the supplement of paper PMC3545927
# Some of the results follow. The hit rate among all sequences tested is not known here.
# Target: furin, P09958
# Assay: furin cleavage Z-score vs untreated control; higher = more cleavage, active = 3.5 or more, inactive = 1 or less, 8 variable residues between constant flanks
# In short: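 Peptides 8 residues long, fused to a cDNA oligonucleotide, were fixed to magnetic beads by the N-terminus and exposed to purified furin. The 0.01 ml reactions contained 50 mM HEPES pH 7.5 with CaCl2 and NaCl at 1:10 enzyme:substrate and ran 7.5, 15 or 30 min. For the cleavage Z-score, log counts of sequenced released DNA were compared with furin-free reactions, lowess-adjusted and scaled by median absolute deviation.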
# Chain of furin, P09958 (P09958 whole entry): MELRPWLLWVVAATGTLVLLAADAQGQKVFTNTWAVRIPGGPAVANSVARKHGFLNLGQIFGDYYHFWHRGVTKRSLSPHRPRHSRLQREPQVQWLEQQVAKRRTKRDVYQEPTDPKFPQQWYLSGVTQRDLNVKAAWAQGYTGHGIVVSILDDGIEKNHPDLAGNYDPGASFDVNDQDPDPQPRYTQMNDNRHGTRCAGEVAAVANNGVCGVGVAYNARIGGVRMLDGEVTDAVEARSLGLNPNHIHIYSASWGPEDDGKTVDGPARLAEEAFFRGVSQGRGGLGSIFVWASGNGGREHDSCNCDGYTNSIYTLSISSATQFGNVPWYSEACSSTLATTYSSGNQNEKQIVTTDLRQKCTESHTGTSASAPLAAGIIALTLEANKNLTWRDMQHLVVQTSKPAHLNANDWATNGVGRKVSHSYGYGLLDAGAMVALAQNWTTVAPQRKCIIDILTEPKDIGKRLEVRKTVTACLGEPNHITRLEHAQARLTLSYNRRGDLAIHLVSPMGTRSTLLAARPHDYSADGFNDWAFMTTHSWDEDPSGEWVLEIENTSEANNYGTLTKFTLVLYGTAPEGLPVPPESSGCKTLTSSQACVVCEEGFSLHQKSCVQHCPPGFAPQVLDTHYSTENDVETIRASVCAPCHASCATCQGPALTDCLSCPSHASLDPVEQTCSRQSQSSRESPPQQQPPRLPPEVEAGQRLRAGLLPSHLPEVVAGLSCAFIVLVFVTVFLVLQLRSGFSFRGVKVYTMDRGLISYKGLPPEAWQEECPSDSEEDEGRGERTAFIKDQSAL
Sequence,furin cleavage Z-score (7.5 min),furin cleavage Z-score (15 min),furin cleavage Z-score (30 min)
CAMEECSQVLAGNASASA [HC1750],1.44,-0.739 (inactive),1.26
CALPKRVRRQAGNASASA [FS-1029],11.3 (active),12.3 (active),8.74 (active)
CAVGDLCGSVAGNASASA [HC299],-0.438 (inactive),-0.375 (inactive),1.2
CAVPYFVRVQAGNASASA [HC615],-1.87 (inactive),0.165 (inactive),-0.325 (inactive)
CALPYLVAYQAGNASASA [HC952],0.718 (inactive),-1.65 (inactive),-1.41 (inactive)
CACSTRVRRQAGNASASA [FS-120],11 (active),8.81 (active),7.5 (active)
CAFLTRVEAQAGNASASA [HC585],-0.981 (inactive),1.44,-1 (inactive)
CAVPERCRRQAGNASASA [FS-1580],6.62 (active),9.1 (active),6.98 (active)
CATTPCSPSWAGNASASA [HC1899],0.637 (inactive),0.489 (inactive),-0.787 (inactive)
CAPEFFTELDAGNASASA [HC1220],-0.864 (inactive),-0.533 (inactive),-1.32 (inactive)
CALQERVPRDAGNASASA [FS-1366],7.28 (active),7.82 (active),7.62 (active)
CAAVQRVPRDAGNASASA [FS-1312],6.89 (active),6.58 (active),5.33 (active)
CAFVQRVFRDAGNASASA [FS-776],-0.109 (inactive),-0.244 (inactive),0.515 (inactive)
CAQRQPFPRDAGNASASA [FS-951],0.0863 (inactive),0.099 (inactive),-1.03 (inactive)
CAVVCCWMSYAGNASASA [HC107],-0.895 (inactive),0.873 (inactive),-1.73 (inactive)
CASQPCSAHLAGNASASA [HC2502],-0.0566 (inactive),0.435 (inactive),0.0846 (inactive)
CARARRDHFSAGNASASA [FS-2642],1.38,1.33,3.76 (active)
CARARRDAGPAGNASASA [FS-3150],10.1 (active),11.6 (active),7.77 (active)
CARARRGLRGAGNASASA [FS-1817],1.71,0.637 (inactive),3.32
CARHYKSASPAGNASASA [FS-1718],-1.62 (inactive),-1.27 (inactive),-1.9 (inactive)
CARARRGTSGAGNASASA [FS-2646],3.84 (active),5.25 (active),5.55 (active)
CARARRSASPAGNASASA [FS-2481],8.11 (active),8.29 (active),5.23 (active)

Sequence,furin cleavage Z-score (7.5 min),furin cleavage Z-score (15 min),furin cleavage Z-score (30 min)
CARARRGPSPAGNASASA [FS-2131],-1.25 (inactive),-0.123 (inactive),-0.828 (inactive)
CARARRGGGSAGNASASA [FS-2645],-0.34 (inactive),-0.574 (inactive),0.0356 (inactive)
CANTPCSAHLAGNASASA [HC2481],-0.479 (inactive),-0.245 (inactive),0.352 (inactive)
CAMEECSWHLAGNASASA [HC1728],-0.727 (inactive),1.63,1.16
CAGNASRCWVAGNASASA [HC277],-0.19 (inactive),0.165 (inactive),-0.828 (inactive)
CARARRGVEVAGNASASA [FS-2647],4.52 (active),5.87 (active),6.09 (active)
CAQLPCEPEPAGNASASA [HC1240],0.775 (inactive),-0.524 (inactive),-0.783 (inactive)
CAFFSVLIARAGNASASA [HC1585],-2.48 (inactive),-0.777 (inactive),-0.815 (inactive)
CAYLLRRRRNAGNASASA [FS-1620],5.7 (active),4.73 (active),3.09
CAYLLPRRGPAGNASASA [HC178],-0.496 (inactive),-0.768 (inactive),-0.313 (inactive)
CAHLSRRRRNAGNASASA [FS-1007],11.1 (active),9.66 (active),7.89 (active)
CAECTTPCSGAGNASASA [HC1144],-0.495 (inactive),-0.922 (inactive),-0.582 (inactive)
CALSARRFRVAGNASASA [FS-1371],0.442 (inactive),-0.766 (inactive),0.226 (inactive)
CAAIGRSRRVAGNASASA [FS-114],2.54,1.95,4.65 (active)
CAKSVRKRRVAGNASASA [FS-603],10.7 (active),11.6 (active),9.56 (active)
CAITSCSSNVAGNASASA [HC1552],0.153 (inactive),0.128 (inactive),0.563 (inactive)
CAEVVTSTRVAGNASASA [HC2233],-0.495 (inactive),0.515 (inactive),-0.63 (inactive)
CARSVRKVIVAGNASASA [FS-3099],0.811 (inactive),-1.26 (inactive),0.845 (inactive)
CAAIIPDREVAGNASASA [HC1007],-0.132 (inactive),-0.083 (inactive),-0.0846 (inactive)
CAATSRKRRVAGNASASA [FS-1311],7.4 (active),11 (active),9.97 (active)
CADDDKIVGGAGNASASA [EK7],-1.75 (inactive),-1.15 (inactive),-0.908 (inactive)
